RECQ1 inh – qHTS Assay for Inhibitors of RecQ-Like Dna Helicase 1 (RECQ1). ATP-dependent DNA helicase Q1 (Homo sapiens), P46063. RECQ1 DNA unwinding, red fluorescence kinetic read. Potency, µM (titrated, usually from 57.3 µM), for inactives: top-dose activity, negative = inhibition, most hits filed as inhibitors. hit rate 0.54% among 240,000. AID 2549, 2010;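 also: plate controls were vehicle for no effect and no enzyme for full effect; nearly all actives have a fitted effect of over 30% in size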
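RECQ1T1 50 nM; forked duplex (20 bp + 30-nt ss tails) 200 nM, ATP 2 mM final; pH 8.0, 2 mM MgCl2, 2.5 ug/ml poly(dI-dC); 15 min compound preincubation; discontinuous kinetic read over 2 h at RT.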
APEX1 inh – qHTS Assay for Inhibitors of the Human Apurinic/apyrimidinic Endonuclease 1 (APE1); DNA repair nuclease/redox regulator APEX1 (Homo sapiens), P27695; recombinant APE1, TAMRA/BHQ-2 abasic DNA cleavage fluorescence; Potency, µM (titrated, usually from 65.8 µM), inactives show at the highest dose activity change, negative = inhibition, hits mostly inhibitors; hit rate 0.35% among 350,000;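 also: plate controls were vehicle for no effect and reference inhibitor for full effect; nearly all actives have a fitted effect of over 55% in size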
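Enzyme (0.75 nM final) and test compound are incubated 15 min at room temperature before adding 50 nM quenched THF abasic-site duplex. Cleavage dequenches TAMRA, followed at 525/598 nm over three reads one minute apart.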
L3MBTL1 block – qHTS Assay for the Inhibitors of L3MBTL1; Lethal(3)malignant brain tumor-like protein 1 (Homo sapiens), Q9Y468; AlphaScreen L3MBTL1–H3K9me1 peptide binding; Potency, µM (doses to about 57.1 µM), without a hit: at the top dose activity, negative = inhibition, most hits filed as inhibitors; hit rate 0.66% among 230,000; AID 485360, 2010; also: nearly all actives have a fitted effect of over 60% in size
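Read-out is AlphaScreen signal from streptavidin donor and nickel chelate acceptor beads (10 ug/mL final each) bridging L3MBTL1 (50 nM) and biotinylated K9-monomethylated H3(1-15) peptide (75 nM), after 30 min compound exposure at room temperature.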
BLM helicase inh – qHTS Assay for Inhibitors of Bloom's syndrome helicase (BLM). recombinant BLM DNA unwinding, fluorescence dequenching. AID 2528, 2010. hit rate 0.2% among 350,000. Potency, µM (top dose mostly 56.1 µM), without a hit: at the top dose activity change, negative = inhibition, actives largely listed as inhibitors;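 also: plate controls were vehicle for no effect and no enzyme for full effect; nearly all actives have a fitted effect of over 35% in size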
Target sequence (P54132 whole entry, looked up): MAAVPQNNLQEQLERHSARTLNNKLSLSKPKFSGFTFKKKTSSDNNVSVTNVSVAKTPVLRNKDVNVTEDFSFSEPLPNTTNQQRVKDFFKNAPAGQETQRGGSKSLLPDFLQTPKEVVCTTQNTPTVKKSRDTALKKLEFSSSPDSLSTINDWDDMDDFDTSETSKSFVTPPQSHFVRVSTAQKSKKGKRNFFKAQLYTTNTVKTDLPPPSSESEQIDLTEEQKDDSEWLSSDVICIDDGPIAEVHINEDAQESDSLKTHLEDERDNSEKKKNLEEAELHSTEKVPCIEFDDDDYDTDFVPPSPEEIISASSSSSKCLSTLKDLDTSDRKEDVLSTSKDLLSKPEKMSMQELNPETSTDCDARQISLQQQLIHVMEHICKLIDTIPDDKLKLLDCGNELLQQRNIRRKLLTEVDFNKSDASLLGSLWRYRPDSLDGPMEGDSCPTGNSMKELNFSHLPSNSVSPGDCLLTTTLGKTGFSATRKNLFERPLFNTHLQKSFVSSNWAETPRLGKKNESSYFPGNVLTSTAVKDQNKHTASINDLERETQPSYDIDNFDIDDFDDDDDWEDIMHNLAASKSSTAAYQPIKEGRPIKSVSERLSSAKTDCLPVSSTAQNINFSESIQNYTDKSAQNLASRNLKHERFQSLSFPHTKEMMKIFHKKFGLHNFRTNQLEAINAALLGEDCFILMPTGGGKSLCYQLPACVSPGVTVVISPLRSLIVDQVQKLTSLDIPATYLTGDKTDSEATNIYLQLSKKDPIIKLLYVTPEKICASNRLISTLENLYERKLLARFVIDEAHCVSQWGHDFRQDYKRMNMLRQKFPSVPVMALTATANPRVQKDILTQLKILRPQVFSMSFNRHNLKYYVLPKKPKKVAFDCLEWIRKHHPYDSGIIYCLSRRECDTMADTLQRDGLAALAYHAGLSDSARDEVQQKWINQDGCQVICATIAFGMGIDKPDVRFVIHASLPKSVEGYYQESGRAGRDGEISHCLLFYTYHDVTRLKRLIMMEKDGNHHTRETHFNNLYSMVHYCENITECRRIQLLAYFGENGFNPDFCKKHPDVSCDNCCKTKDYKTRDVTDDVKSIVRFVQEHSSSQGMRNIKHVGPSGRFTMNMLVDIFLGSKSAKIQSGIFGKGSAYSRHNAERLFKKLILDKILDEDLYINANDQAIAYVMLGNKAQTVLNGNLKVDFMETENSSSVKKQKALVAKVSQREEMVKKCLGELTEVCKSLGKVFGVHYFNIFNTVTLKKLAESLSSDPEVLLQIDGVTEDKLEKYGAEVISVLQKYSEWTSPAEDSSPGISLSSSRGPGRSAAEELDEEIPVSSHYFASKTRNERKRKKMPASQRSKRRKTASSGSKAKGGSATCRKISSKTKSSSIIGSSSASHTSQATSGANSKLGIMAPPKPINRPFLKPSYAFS
RGS12 GoLoco inh – qHTS Assay for Inhibitors of RGS12 GoLoco Motif Activity (Red Fluorophore). Guanine nucleotide-binding protein G(i) subunit alpha-1 (Homo sapiens), P63096. Gai1:RGS12 GoLoco peptide FP, rhodamine, 10 min. Potency, µM (doses to about 61.6 µM), for the others: at the highest dose activity, negative = inhibition, actives largely listed as inhibitors. hit rate 0.44% among 230,000. AID 880, 2007; active = well fitted inhibition curve with a large enough effect, not every such curve was filed as active; inactive = no such curve, though single readings can be large or run the other way; also: nearly all actives have a fitted effect of over 30% in size
KDM4E inh – qHTS Assay for Inhibitors of Human Jumonji Domain Containing 2E (JMJD2E) | Lysine-specific demethylase 4E (Homo sapiens), B2RXH2 | JMJD2E catalytic domain, FDH-coupled NADH fluorescence (FDH is formaldehyde dehydrogenase) | Potency, µM (top dose mostly 57.1 µM), without a hit: at the highest dose activity change, negative = inhibition, usual class: inhibitors | hit rate 1.6% among 230,000; active = well fitted inhibition curve with a large enough effect, not every such curve was filed as active; inconclusive = small, poorly fitted or top-dose-only effect, or another doubt; inactive = no such curve, though single readings can be large or run the other way;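 also: 0% = wells with enzyme and -100% = buffer wells without enzyme; nearly all actives have a fitted effect of over 50% in size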
* marks the source's active call; other numbers are inactive results; i = inactive; ? = inconclusive; nt = no result given; ! = not confirmed by another sample; [ ] = remark or other dose. This excerpt belongs to a sample that is enriched for hits. Unless noted, calls follow the shape of the dose curve; as a rule, active = well fitted curve in the direction sought with a large enough effect; inconclusive = small, poorly fitted or top-dose-only effect, or another doubt; inactive = no such curve, though single readings can be large; an effect the other way counts as inactive or inconclusive. Unless noted, % is scaled to controls: 0 for no effect and ±100 for the full control effect; potency is read from the fitted curve at half-maximal effect.

SMILES | RECQ1 inh | APEX1 inh | L3MBTL1 block | BLM helicase inh | RGS12 GoLoco inh | KDM4E inh
CCCC(=O)NC(c1cccs1)c1cc([N+](=O)[O-])c2cccnc2c1O (stereo not drawn) | -20.2% | 10.5% | ? | -26.2% | 9.0% | 10µM*
Cc1cc(=O)n(C2CCS(=O)(=O)C2)[nH]1 (stereo not drawn) | i | 3.6% | -28.9% | -2.3% | 10.4% | 22.4µM*
COc1cccc(C(=O)N2c3cc(C)ccc3C(C)(c3ccccc3)CC2(C)C)c1 (stereo not drawn) | nt | nt | nt | -8.0% | nt | nt
N[C@H](C(=O)O)[C@@H]1CC(Cl)=NO1 | nt | 3.9% | nt | nt | nt | nt
CCOc1ccc(-c2nc(Cn3c(=O)cc(C)c4c(C)nn(-c5ccccc5)c43)c(C)o2)cc1 | nt | nt | nt | -3.8% | nt | nt
C[c-]1[c-](C)[c-](C)[c-](C)[c-]1C.[Fe].c1cc2nccc(N3CCCC3)[c-]2c1 (stereo not drawn) | 6.31µM*! | 2.82µM*! | nt | ? | -7.5% | 10µM*!
C=Cc1ccc(Cn2c(C(=O)O)c(CNCc3ccc(F)cc3)c3ccc(C)cc32)cc1 | nt | nt | nt | -10.0% | nt | nt
CCn1c(C)c2c([n+]1CC)CC(C)(C)CC2=O | -4.6% | -0.6% | nt | -5.5% | 11.2µM* | 1.6%
O=C(CCN1CCN(c2ccccc2)CC1)N/N=C/c1ccccc1O | i | 14.2% | -10.1% | -0.1% | 7.2% | 28.2µM*
Oc1ccccc1/C=N/Nc1nn[nH]n1 | -5.3% | -1.2% | -21.1% | -1.2% | 9.2% | ?
CC(Nc1cccc2ccccc12)C(=O)N/N=C/c1ccc([N+](=O)[O-])cc1 (stereo not drawn) | -11.2% | -3.8% | -26.5% | -22.7% | -0.3% | 8.2%
OCCNc1c2ccccc2nc2ccccc12 | -14.2% | ? | -1.5% | 130.8% | 12.5% | ?
O=[N+]([O-])c1ccc(O)c(/C=N/Nc2ccc(Cl)nn2)c1 | i | 4.6% | ? | -2.1% | 14.1% | 5.62µM*
Oc1c(Cl)cc(Cl)cc1Sc1cc(Cl)cc(Cl)c1O | 39.8µM* | 8.4% | -11.4% | ? | 10.6% | ?
S=C(NCCc1ccccc1)Nc1cnc2ccccc2c1 | i | -3.8% | 0.1% | -7.3% | 5.1% | 25.1µM*
COC(=O)CCCC1=CC2=C(c3ccccc3)C(=O)C(C)(OC(=O)C3CCCC3)C(=O)C2=CO1 (stereo not drawn) | -7.4% | -3.7% | nt | -3.7% | 1.6% | 1.6%
Cc1ccc(N/N=C2\CC(=O)c3ccccc32)cc1Cl | i | -5.9% | ? | -13.1% | 9.7% | 22.4µM*
N#Cc1c(-c2ccc(O)cc2)no[n+]1[O-] | nt | -11.7% | nt | nt | nt | nt
O=C(CCCCCCCC(=O)NNC(=O)Nc1ccccc1)NNC(=O)Nc1ccccc1 | -1.9% | 5.2% | -10.3% | 28.2µM* | 170.3% | -4.9%
COc1cc([C@@H]2c3cc4c(cc3C(O[C@@H]3O[C@@H]5COC(c6cccs6)O[C@H]5[C@H](O)[C@H]3O)C3COC(=O)[C@@H]32)OCO4)cc(OC)c1O (stereo partly drawn) | nt | -1.3% | nt | nt | nt | nt
COc1ccc(O)c(/C=N/NC(=O)c2cc(=O)[nH]c3ccccc23)c1 | -5.1% | -3.3% | ? | -0.4% | 5.4% | 7.08µM*
COC(=O)C1CCN(C(=O)COC(=O)CNS(=O)(=O)c2ccc(SC)c([N+](=O)[O-])c2)CC1 | nt | 11.9µM* | -16.5% | nt | nt | nt

Screening data: PubChem BioAssay, National Center for Advancing Translational Sciences (NCATS)
